High-throughput results deposited in PubChem BioAssay by several laboratories.
Candida biofilm – kills Candida albicans biofilms. C. albicans biofilm + clotrimazole, Alamar Blue. 85,000 tested, 0.14% active. AID 834. inhibition, % at 6 µM;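 active means inhibition above 20%; inactive means inhibition below 20%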;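 further: preformed 24 hr biofilms exposed to compound for 48 hr; 0% = biofilm without compound and 100% = blank killed by clotrimazole plus chlorhexidine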
ERa SRC1 pot – ER-alpha (human) coactivator binding potentiation; P03372; TR-FRET ERalpha-LBD/SRC-Cy5 coactivator binding, 2 h; 100 = basal binding, no effect; coactivator binding (% of control), % at 25.6 µM; 86,000 tested, 1.3% active; AID 639; in the data active means activity above about 200%;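 further: binding measured in presence of low estradiol as agonist stimulus; 0% = peptide alone without receptor and 100% = receptor with peptide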
Target sequence (P03372 whole entry, looked up, the tested form may be a part): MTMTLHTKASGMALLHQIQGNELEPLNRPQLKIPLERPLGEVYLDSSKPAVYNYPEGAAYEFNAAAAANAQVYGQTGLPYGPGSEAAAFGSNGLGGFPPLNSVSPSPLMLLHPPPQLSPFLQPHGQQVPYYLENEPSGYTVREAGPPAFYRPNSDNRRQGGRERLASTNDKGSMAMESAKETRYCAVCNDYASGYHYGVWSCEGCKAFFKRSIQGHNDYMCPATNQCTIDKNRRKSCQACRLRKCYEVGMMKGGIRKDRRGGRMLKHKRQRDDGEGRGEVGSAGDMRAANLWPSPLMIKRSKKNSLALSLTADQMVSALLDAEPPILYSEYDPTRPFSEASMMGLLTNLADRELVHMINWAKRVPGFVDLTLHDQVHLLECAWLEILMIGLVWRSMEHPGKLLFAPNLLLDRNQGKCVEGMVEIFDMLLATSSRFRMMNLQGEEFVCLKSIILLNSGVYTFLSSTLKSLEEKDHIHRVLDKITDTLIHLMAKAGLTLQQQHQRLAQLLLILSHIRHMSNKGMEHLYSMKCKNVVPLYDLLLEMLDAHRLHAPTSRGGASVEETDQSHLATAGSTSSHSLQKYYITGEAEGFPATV
ERb SRC1 inh – ER-beta (human) coactivator binding inhibition; inhibition, % at 25.6 µM; 86,000 tested, 1.3% active; TR-FRET ER-beta LBD / SRC1-Cy5 peptide binding; receptor agonist-loaded with 1 µM estradiol; Q92731;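 active means compounds whose percent inhibition of the receptor-coactivator binding signal exceeds about 50% in the single-dose screen, limit read from the data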;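 further: 0% = receptor plus peptide wells without compound and 100% = peptide-only wells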
Smad3 inh – blocks human Smad3 binding to FoxH1 peptide. 88,000 tested, 0.29% active. TR-FRET Smad3/Dy647-FoxH1 peptide binding, europium anti-His. AID 630. P84022. inhibition, % at 25 µM;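 active means compounds that reduce the energy-transfer binding signal between the protein and its labelled peptide by more than half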;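 further: 0% = Smad3 plus labelled peptide maximal FRET and 100% = peptide-only background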
ERa coact inh – ER-alpha (human) coactivator binding inhibition; AID 629; P03372; TR-FRET ER-alpha LBD / SRC-1 peptide, estradiol-bound; inhibition, % at 25.6 µM; 86,000 tested, 1.7% active; in the data active means inhibition above about 50%;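 further: 0% = receptor plus peptide control and 100% = peptide only without receptor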
MT1-MMP txn act – MT1-MMP promoter transcription activation. HT1080 MT1-MMP promoter luciferase reporter, luminescence, overnight; hits give high values. activation factor at 10 µM. 86,000 tested, 0.16% active;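 active means activation factor of at least 2 for MT1-MMP transcription at 10 µM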
The depositor's hits bear a star; . = not tested or not shown; [ ] = remark or other dose. In the library only some 3.8% were active in any assay of this set; here they are far more common.

SMILES | Candida biofilm | ERa SRC1 pot | ERb SRC1 inh | Smad3 inh | ERa coact inh | MT1-MMP txn act
CNC(=O)Cn1nc(C)c2ccccc2c1=O | 7 | 109 | 20 | 1 | 16 | 1.2
Cc1ccc2c(n1)CC(C)(C)C/C2=N\O | -1 | 98 | 8 | -33 | 8 | 1.1
CCC(CC)C(=O)NCCc1cc2c(C)ccc(C)c2[nH]c1=O | 9 | 105 | 2 | 5 | 54*[fluorescence artefact?] | 1.1
CNc1ccc(Br)cc(C(=O)/C=C/c2cccc(OC)c2OC)c1=O | 6 | 73 | 55*[fluorescence artefact?] | 11 | 42 | 1.7
CCCSc1nc2c(c(=O)[nH]c(=O)n2C)n1Cc1ccc(C)cc1 | 9 | 119 | 33 | 9 | 67*[fluorescence artefact?] | 1.2
CN(c1ccccc1C(=O)O)S(=O)(=O)c1ccc2c3c(cccc13)C(=O)N2 | -2 | 31 | 62* | -4 | 57* | 1.1
CCc1nnc(NC(=O)CSc2nc3c(cc2C#N)CCCC3)s1 | 13 | 510*[fluorescence artefact?] | -10 | -127 | -20 | 0.7
C/C(=N\NC(=O)c1ccncc1)c1ccc2ccccc2c1O | . | . | . | 15 | . | .
CC(=O)Nc1ccc(Cc2ccc3[nH]c(=O)cc(C)c3c2)cc1 | . | . | . | 6 | . | .
Cc1cccn2c(=O)c3cc(C#N)c(=NC(=O)c4ccccc4)n(Cc4ccco4)c3nc12 | 2 | 177 | 41 | -12 | 63*[fluorescence artefact?] | 0.9
Cc1ccc(CN(c2ccc(C(=O)Nc3cccnc3)cc2)S(C)(=O)=O)cc1 | 0 | 97 | -6 | 1 | -6 | 1.1
NC(=O)CSc1nnc(Cc2csc(Nc3ccccc3)n2)n1Cc1ccccc1 | 10 | 111 | 0 | 86* | -2 | 1.1
O=C1CCc2nc3sc4c(c3c(=O)n2N1)CCCC4 | 2 | 119 | 3 | 9 | -8 | 0.9
COc1ccc(-c2nnn(Cc3ccccc3F)n2)cc1 | 7 | 95 | 5 | 7 | -3 | 2.3*
CC1=CC2(O)OCCN(CCO)C2=CC1=O (configuration not stated) | -2 | 25 | 86*[fluorescence artefact?] | 16 | 78*[fluorescence artefact?] | .
CCOC(=O)c1cc2c(=O)n3ccccc3nc2n(Cc2ccco2)c1=NC(=O)c1cccnc1 | 2 | 83 | 40 | 5 | 23 | 1.1
c1cncc(-c2nc3cc(Cc4ccc5oc(-c6cccnc6)nc5c4)ccc3o2)c1 | 5 | 207*[fluorescence artefact?] | 11 | 10 | -34 | 1
CCOC(=O)c1c2c(n(C)c1C)C(=O)C(=O)c1ccc(Br)cc1-2 | 10 | 98 | 6 | 68*[fluorescence artefact?] | 12 | 0.7
Cc1cc(Cl)c(S(=O)(=O)Nc2ccc3c(c2)OCO3)cc1OCC(N)=O | 6 | 86 | 51* | 11 | 50* | 0.9
NC(=O)C[C@H](N)C(N)=O | . | . | . | 1 | . | .
C[C@H](C(=O)c1ccncc1)c1ccccn1 | . | . | . | 0 | . | .
O=C(CCC(=O)Nc1nnc(C2CCCCC2)s1)NCC1CCCO1 (configuration not stated) | 7 | 203*[fluorescence artefact?] | 61* | 81* | 63* | 1
CCCCCOc1ccc(CSc2ncn[nH]2)cc1 | 7 | 88 | -6 | 5 | -4 | 1.7
CC(C)(SCc1ccccc1)[C@H](N)C(=O)O | . | . | . | -7 | . | .
Cc1cccc(CSc2nnnn2-c2ccccc2)c1 | 3 | 96 | -22 | 10 | -2 | 1.1
SMILES | Candida biofilm | ERa SRC1 pot | ERb SRC1 inh | Smad3 inh | ERa coact inh | MT1-MMP txn act
Cc1cc(NC(=O)c2cncc(Br)c2)n(-c2ccccn2)n1 | 1 | 294* | -5 | -2 | 8 | 0.9
Clc1ccc(Br)cc1-c1nc(-c2cccnc2)no1 | 2 | 207*[fluorescence artefact?] | 27 | 10 | 38 | 1.6
N#Cc1ccsc1NC(=O)COC(=O)CCCSc1nc2ccccc2s1 | 5 | 99 | 7 | 13 | 10 | 1
Cc1ccn(C(=O)c2cc3c(C)nn(-c4ccccc4)c3s2)n1 | 4 | 135 | 14 | -6 | 15 | 1.1
CCOC(=O)c1ccc(NC(=O)N2CC(C)OC(C)C2)cc1 (configuration not stated) | 4 | 120 | -4 | 3 | 13 | 2*
Nc1ncnc2c1ncn2[C@H]1O[C@@H](CO)[C@H](O)[C@H]1N | . | . | . | -12 | . | .
CN1CCc2c(sc3ncn4nc(-c5ccccc5O)nc4c23)C1 | 7 | 10 | 77*[fluorescence artefact?] | 37 | 94*[fluorescence artefact?] | .
